For 27 compounds, Potency results are on record in PubChem BioAssay (NCATS).

Assay [1] can be described thus: qHTS of pediatric cancer cell lines to identify multiple opportunities for drug repurposing: Primary screen for U-2 OS cells (AID 1347096). Note: nearly all actives have a fitted effect of over 50% in size. As to conditions: U-2 OS viability, CellTiter-Glo luminescence, 48 h; series mostly up to 46 µM. In short, it runs like this: (§1)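 Cells (500-1,000/well) in growth media were settled 5 h at 37 degrees C, then given compounds for 48 h. Viability was read as CellTiter-Glo luminescence. Primary runs used MIPE at 11 points (0.78 nM-46 µM) and NPC at 8 points (0.59 nM-46 µM); follow-ups used 11 points.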
For orientation: qHTS replaces the single test concentration by a dilution series.

A short description of assay [2]: qHTS of pediatric cancer cell lines to identify multiple opportunities for drug repurposing: Primary screen for SK-N-SH cells (AID 1347098). Note: nearly all actives have a fitted effect of over 65% in size. Note: potency is the fitted concentration of half-maximal effect. Conditions: SK-N-SH viability, CellTiter-Glo luminescence, 48 h; series mostly up to 57 µM. In outline: (§2)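 Cells (500-1,000/well) rested 5 h, then received compounds for 48 h; metabolically active cells were measured by CellTiter-Glo luminescence. Final concentrations spanned up to 46 µM (MIPE, 11-point) or 0.59 nM-46 µM (NPC, 8-point) in primary screens, 11-point in follow-ups.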

Assay [3] in a line: qHTS of pediatric cancer cell lines to identify multiple opportunities for drug repurposing: Primary screen for BT-12 cells (AID 1347101). Note: nearly all actives have a fitted effect of over 25% in size. Note: potency is the fitted concentration of half-maximal effect. As to conditions: BT-12 viability, CellTiter-Glo luminescence, 48 h; series mostly up to 57.3 µM. In short, it runs like this:
as §2

The nature of assay [4]: qHTS of pediatric cancer cell lines to identify multiple opportunities for drug repurposing: Primary screen for Rh18 cells (AID 1347102). Note: nearly all actives have a fitted effect of over 65% in size. Note: potency is the fitted concentration of half-maximal effect. As to conditions: Rh18 rhabdomyosarcoma viability, CellTiter-Glo luminescence, 48 h; series mostly up to 46 µM. In short, it runs like this: as §1
The nature of assay [5]: qHTS of pediatric cancer cell lines to identify multiple opportunities for drug repurposing: Primary screen for NB1643 cells (AID 1347099). Note: nearly all actives have a fitted effect of over 50% in size. Note: potency is the fitted concentration of half-maximal effect. Conditions: NB1643 neuroblastoma viability, CellTiter-Glo luminescence, 48 h; series mostly up to 46 µM. In outline: (§3)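 Quantitative HTS format: each compound titrated (MIPE 11 points from 0.78 nM, NPC 8 points from 0.59 nM) onto cells plated 5 hours earlier. After 48 h at 37 degrees C, CellTiter-Glo luminescence was recorded.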

Assay [6] is described as follows: qHTS of pediatric cancer cell lines to identify multiple opportunities for drug repurposing: Primary screen for LAN-5 cells (AID 1347100). Note: potency is the fitted concentration of half-maximal effect. Conditions: LAN-5 neuroblastoma viability, CellTiter-Glo luminescence, 48 h; series mostly up to 46 µM. In outline:
as §1

Assay [7] is described as follows: qHTS of pediatric cancer cell lines to identify multiple opportunities for drug repurposing: Primary screen for RD cells (AID 1347104). Note: nearly all actives have a fitted effect of over 55% in size. Note: potency is the fitted concentration of half-maximal effect. Conditions: RD rhabdomyosarcoma viability, CellTiter-Glo luminescence, 48 h; series mostly up to 46 µM. In short, it runs like this:
as §3

A short description of assay [8]: qHTS of pediatric cancer cell lines to identify multiple opportunities for drug repurposing: Primary screen for MG 63 (6-TG R) cells (AID 1347105). Note: nearly all actives have a fitted effect of over 50% in size. Note: potency is the fitted concentration of half-maximal effect. Conditions: MG 63 (6-TG R) viability, CellTiter-Glo, 48 h; series mostly up to 46 µM. In outline:
as §3

Assay [9] in a line: qHTS of pediatric cancer cell lines to identify multiple opportunities for drug repurposing: Primary screen for OHS-50 cells (AID 1347103). Note: nearly all actives have a fitted effect of over 40% in size. Note: potency is the fitted concentration of half-maximal effect. Conditions: OHS-50 osteosarcoma viability, CellTiter-Glo luminescence, 48 h; series mostly up to 57.3 µM. In short, it runs like this: as §2
Assay [10] can be described thus: qHTS of pediatric cancer cell lines to identify multiple opportunities for drug repurposing: Primary screen for Saos-2 cells (AID 1347097). Note: nearly all actives have a fitted effect of over 40% in size. Note: potency is the fitted concentration of half-maximal effect. Conditions: Saos-2 viability, CellTiter-Glo ATP luminescence, 48 h; series mostly up to 46 µM. In outline: as §3

Records with an inconclusive call do not appear. Calls of active or inactive are those of the source. Calls come from the whole dose curve; as a rule, active = well fitted curve in the direction sought with a large enough effect; inconclusive = small, poorly fitted or top-dose-only effect, or another doubt; inactive = no such curve, though single readings can be large; an effect the other way counts as inactive or inconclusive.

As for `CCc1oc2ccccc2c1C(=O)c1cc(Br)c(O)c(Br)c1`, the Potency entry in assay [1], in [3] and in [4] was “inactive” throughout. Besides, the Potency in assay [2] was 19.4 µM (active).

Take `CC(=O)OCC(=O)[C@H]1CC[C@H]2[C@@H]3CCC4=CC(=O)CC[C@]4(C)[C@H]3CC[C@]12C`: the Potency result in assay [1], in assay [2], in [5], in [6], in assay [3] and in assay [7] was “inactive” in each case. Further, the Potency result in assay [8] is “inactive”.

For the compound `CN1CCN(CCC(=O)N2c3ccccc3Sc3ccc(C(F)(F)F)cc32)CC1`, the Potency entry in assay [1] is “inactive”. Further, the Potency in [2] is 9.7 µM (active); in assay [6], 26.6 µM (active); in assay [9], 17.4 µM (active); in [7], 23.7 µM (active).

For the compound `CCNC(=O)/C=C/c1cccc(Br)c1`, the Potency result in [1], in [5], in assay [6], in [3], in [4] and in [7] was “inactive” in each case. Further, the Potency entry in assay [8] was “inactive”.

For the compound `CN1CCN(c2c(F)cc3c(=O)c(C(=O)O)cn4c3c2SCC4)CC1`, the Potency result in assay [1], in assay [5], in assay [6], in assay [3], in assay [9] and in [7] was “inactive” throughout. Besides, the Potency result in assay [8] was “inactive”.

In the case of `C[C@@H](O)[C@H]1C(=O)N2C(C(=O)O)=C(S[C@@H]3CN[C@H](CNS(N)(=O)=O)C3)[C@H](C)[C@H]12`, the Potency entry in assay [1], in [5], in assay [6], in assay [3], in assay [4] and in assay [9] was “inactive” each time. The Potency entry in [7] and in assay [8] was “inactive” throughout.

On to `OC[C@H]1O[C@@H]2O[C@H]3[C@H](O)[C@@H](O)[C@@H](O[C@H]4[C@H](O)[C@@H](O)[C@@H](O[C@H]5[C@H](O)[C@@H](O)[C@@H](O[C@H]6[C@H](O)[C@@H](O)[C@@H](O[C@H]7[C@H](O)[C@@H](O)[C@@H](O[C@H]8[C@H](O)[C@@H](O)[C@@H](O[C@H]1[C@H](O)[C@H]2O)O[C@@H]8CO)O[C@@H]7CO)O[C@@H]6CO)O[C@@H]5CO)O[C@@H]4CO)O[C@@H]3CO`, for which the Potency entry in assay [1], in [5], in [6], in assay [3], in assay [4] and in assay [9] was “inactive” each time. Moreover, the Potency entry in assay [7] and in assay [8] was “inactive” throughout.

As for `C=C[C@H]1CN2CC[C@H]1C[C@H]2[C@H](O)c1ccnc2ccc(OC)cc12`, the Potency result in assay [1], in assay [5], in [6], in assay [3], in [4] and in assay [7] was “inactive” each time. Also, in [8], the Potency entry is “inactive”.

Regarding `Nc1ccc(C(=O)NCC(=O)O)cc1`, the Potency entry in [1], in [2], in assay [5], in assay [3], in assay [4] and in assay [9] was “inactive” each time. For the same compound, the Potency result in assay [7] and in assay [8] was “inactive” throughout.

On to `O=C(Nc1cccc(C2=NCCN2)c1)Nc1cccc(C2=NCCN2)c1`, for which the Potency entry in assay [1], in [2], in assay [5], in [4], in assay [9] and in assay [7] was “inactive” throughout. Moreover, in assay [8], the Potency result is “inactive”.

With `CC(=O)Nc1ccc(OCC(O)CNC(C)C)cc1` (stereo not given), the Potency entry in assay [1], in assay [6], in assay [3], in [4], in assay [9] and in assay [7] was “inactive” each time. Also, the Potency entry in assay [8] was “inactive”.

Regarding `O=C(Nc1ccccc1)OCC(CN1CCCCC1)OC(=O)Nc1ccccc1` (stereo not given), the Potency result in [1] and in [5] was “inactive” throughout. In addition, the Potency in assay [7] is 29.9 µM (active).

For the compound `CCCCNc1ccc(C(=O)OCCOCCOCCOCCOCCOCCOCCOCCOCCOC)cc1`, the Potency result in assay [10], in assay [2], in assay [5], in assay [6], in assay [4] and in [7] was “inactive” throughout. The Potency entry in assay [8] is “inactive”.

`CCCCCCCC/C=C\CCCCCCCCN`: the Potency result in assay [10], in assay [2], in assay [5], in assay [3], in assay [4] and in assay [9] was “inactive” throughout. Moreover, the Potency entry in assay [7] and in assay [8] was “inactive” throughout.

With `CC(C)=CCOc1ccc(/C=C/C(=O)c2ccc(OCC=C(C)C)cc2OCC(=O)O)cc1`, the Potency result in assay [1] and in assay [4] was “inactive” in each case. Besides, the Potency is 23.7 µM (active) in [5] and 33.5 µM (active) in [8].

`CC[C@H](c1ccc(O)cc1)[C@@H](CC)c1ccc(O)cc1`: the Potency in assay [10] is 23.7 µM (active); in assay [2], 19.4 µM (active); in [9], 27.6 µM (active); in assay [8] it was 13.3 µM (active). For the same compound, the Potency result in assay [6] was “inactive”.

For `Oc1ccccc1C=NCc1ccccc1`, the Potency entry in [10], in assay [2], in assay [5], in assay [6], in assay [3] and in assay [9] was “inactive” throughout. Also, the Potency result in assay [7] and in assay [8] was “inactive” throughout.

Turning to `CN1CCN(c2cc3c(cc2F)c(=O)c(C(=O)O)cn3-c2ccc(F)cc2)CC1`, the Potency result in [10], in assay [2], in assay [5], in assay [6], in assay [3] and in [4] was “inactive” throughout. Moreover, the Potency result in [9], in [7] and in assay [8] was “inactive” throughout.

Take `COc1ccc(S(=O)(=O)N2c3ccc(Cl)cc3[C@@](O)(c3ccccc3Cl)[C@H]2C(=O)N2CCC[C@@H]2C(N)=O)cc1OC`: the Potency entry in assay [10], in assay [2], in assay [5], in assay [6], in assay [3] and in assay [9] was “inactive” each time. Moreover, the Potency result in assay [7] and in assay [8] was “inactive” throughout.

As for `O=C(CCCN1CC=C(n2c(=O)[nH]c3ccccc32)CC1)c1ccc(F)cc1`, the Potency entry in assay [10], in [2], in [4] and in [8] was “inactive” throughout. In addition, the Potency in assay [5] was 26.6 µM (active).

For `CCOC(=O)[C@@](C)(N)Cc1ccc(O)c(O)c1`, the Potency entry in assay [1], in assay [6] and in assay [4] was “inactive” in each case. The Potency in assay [5] was 23.7 µM (active).

For `O=S(c1cc(Cl)cc(Cl)c1O)c1cc(Cl)cc(Cl)c1O`, in [10], the Potency is 16.8 µM (active). Further, the Potency entry in assay [2], in [5], in assay [6], in [3], in assay [4] and in [9] was “inactive” throughout. Further, the Potency result in assay [7] and in assay [8] was “inactive” in each case.

For `CC(O)Cn1cnc2c1c(=O)n(C)c(=O)n2C` (stereo not given), the Potency entry in assay [10], in assay [2], in assay [5], in assay [3], in assay [4] and in assay [9] was “inactive” each time. Besides, the Potency entry in assay [7] and in assay [8] was “inactive” each time.

As to `CCCCCCCCCCCCCC[N+](C)(C)Cc1ccccc1`, the Potency in [10] was 23.7 µM (active); in assay [2], 30.7 µM (active); in assay [6], 21.1 µM (active); in assay [3], 6.92 µM (active); in assay [4], 5.96 µM (active); in assay [9] it was 4.37 µM (active). The Potency in assay [7] is 21.1 µM (active).

As for `CCC(CC)(CC(=O)Nc1cccc(/C=C/c2nc(C3CCC3)cs2)c1)C(=O)O`, the Potency entry in assay [10], in assay [2], in assay [5], in assay [6], in [3] and in assay [4] was “inactive” each time. Moreover, the Potency result in [7] and in assay [8] was “inactive” in each case.

`Nc1nc(Cl)nc2c1ncn2[C@@H]1O[C@H](CO)[C@@H](O)[C@@H]1F`: the Potency entry in assay [1] and in assay [7] was “inactive” each time. The results for the Potency in assay [9] and in assay [8] were 0.195 µM (active) and 0.841 µM (active), respectively.

As for `CCC1NC(=O)c2cc(S(N)(=O)=O)c(Cl)cc2N1` (stereo not given), the Potency result in [10], in assay [2], in assay [5], in [6], in assay [3] and in assay [9] was “inactive” throughout. The Potency result in assay [7] and in [8] was “inactive” in each case.
